High-throughput results deposited in PubChem by National Center for Advancing Translational Sciences (NCATS).
GLP-1R inv ag: GLP-1 receptor (human) inverse agonism; actives 1.6% (n = 410,000); HEK293 GLP-1R CRE-luciferase, luminescence, 24 h; GLP-1R form is constitutively active; AID 624417; Potency, µM (top dose mostly 38.3 µM), inactives show at the top dose activity change, negative = inhibition, most hits filed as inhibitors; further: on the % scale 0 is the no-effect control and ±100 the full control effect; nearly all actives have a fitted effect of over 55% in size
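HEK293 cells stably co-expressing constitutively active GLP-1R and a cAMP-responsive luciferase reporter were seeded in DMEM with 10% Nu serum, given compounds after 12 h, and incubated 24 h at 37 deg C. Luminescence was then read.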
HEK293 tox: cytotoxicity in counter-screen for GLP-1R inverse agonists; HEK293 cAMP-luciferase reporter cells, luminescence, 24 h; Potency, µM (top dose mostly 38.3 µM), for the others: at the top dose activity change, negative = inhibition, actives largely listed as inhibitors; actives 0.13% (n = 410,000); AID 624418;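 further: loss of luciferase light is scored as toxicity; on the % scale 0 is the no-effect control and ±100 the full control effect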
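Compound-treated cells are incubated 24 hr at 37 deg C under 5% CO2 after a 12 hour attachment period, then luciferase detection reagent is added and luminescence is measured following 12 min at room temperature; lowered signal indicates toxicity.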
PTHR1 agonist: activates the human parathyroid hormone receptor PTHR1 | Q03431 | HEK293 GP2 PTHR1 cells, GloSensor cAMP luminescence, 1 h | actives 0.075% (n = 410,000) | Potency, µM (titrated, usually from 115 µM), for inactives: at the top dose activation, usual class: activators | AID 743266; further: nearly all actives have a fitted effect of over 55% in size
Target sequence (Q03431 whole entry, looked up): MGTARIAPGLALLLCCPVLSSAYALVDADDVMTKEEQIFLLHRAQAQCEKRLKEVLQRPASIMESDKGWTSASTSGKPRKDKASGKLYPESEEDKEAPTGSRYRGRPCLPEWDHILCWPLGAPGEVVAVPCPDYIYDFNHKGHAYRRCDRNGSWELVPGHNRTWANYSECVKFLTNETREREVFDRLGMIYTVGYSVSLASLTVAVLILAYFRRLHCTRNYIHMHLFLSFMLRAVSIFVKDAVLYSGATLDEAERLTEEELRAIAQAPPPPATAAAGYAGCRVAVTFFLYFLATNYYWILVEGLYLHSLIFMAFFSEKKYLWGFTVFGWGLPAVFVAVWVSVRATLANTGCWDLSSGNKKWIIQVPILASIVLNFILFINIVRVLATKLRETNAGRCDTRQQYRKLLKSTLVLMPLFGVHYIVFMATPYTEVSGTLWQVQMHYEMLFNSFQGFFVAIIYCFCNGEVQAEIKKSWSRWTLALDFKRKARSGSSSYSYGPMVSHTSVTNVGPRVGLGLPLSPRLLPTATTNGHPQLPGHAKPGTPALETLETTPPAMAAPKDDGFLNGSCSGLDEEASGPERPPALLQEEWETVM
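HEK-293-derived GP2 cells expressing PTHR1 and a GloSensor cAMP reporter, 3,000/well, plated overnight, given luciferin plus IBMX (each 0.5 mM as added) for 1 h at 37 °C, then compound for 1 h at 37 °C. Luminescence was read after 15 min at room temperature.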
RGS4 inhibitor: blocks human RGS4-accelerated GTP hydrolysis; Transcreener GDP fluorescence polarization, RGS4-accelerated GTP hydrolysis; P49798; Potency, µM (top dose mostly 114 µM), for the others: top-dose activity change, negative = inhibition, hits mostly inhibitors; actives 0.039% (n = 390,000); further: on the % scale 0 is the no-effect control and ±100 the full control effect; nearly all actives have a fitted effect of over 75% in size
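MLSMR compounds (23 nl, pin-transferred) preincubated 10 min at room temperature with a 500nM (2x) first reagent, then RGS4 at 900nM (2x) plus Transcreener GDP mix added; fluorescence polarization (620/688 nm) read before and after 90 min at 30 °C.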
GLP1R ag: GLP-1 receptor (human) agonism. HEK293 GLP-1R CRE-luciferase, luminescence, 4-6 h; cells express a hypersensitive GLP-1R form. Potency, µM (top dose mostly 45.6 µM), inactives show top-dose activation, hits mostly activators. actives 0.007% (n = 380,000); further: % of control where 0% means no effect
Starred values were filed as active, the others as inactive; i = inactive; ? = inconclusive; · = no result shown; [ ] = dose if it differs, or a comment. Compounds with a hit are over-represented: about 1.7% of the library has one in this group of screens. The call rests on the fitted dose curve; in most records, active means well fitted curve in the direction sought with a large enough effect; inconclusive means small, poorly fitted or top-dose-only effect, or another doubt; inactive means no such curve, though single readings can be large; an effect the other way counts as inactive or inconclusive. Potency means the concentration at half of the fitted maximal effect.

SMILES	GLP-1R inv ag	HEK293 tox	PTHR1 agonist	RGS4 inhibitor	GLP1R ag
CCCCSc1nc2c([nH]1)c(=S)n(C)c(=O)n2C	?	?	-10%	0%	-7%
CSc1ccc(NC(=O)NCCCN2CCC(Cc3ccccc3)CC2)cc1	7.9µM*	?	i	-3%	2%
CCC1Nc2ncnc(N3CCc4ccccc4C3)c2N(Cc2ccc(Cl)cc2)C1=O (stereo not given)	7.9µM*	-16%	-32%	-16%	-2%
O=C(/C=C/c1ccc([N+](=O)[O-])cc1)Nc1ncc([N+](=O)[O-])s1	13µM*	?	-31%	0%[56.9 µM]	-14%
Cc1cc(C)cc(NC(=O)Cc2c(C(=O)O)c(C)cn2C)c1	9%	2%	-35%	-3%	·
CCn1c(SCC(=O)N2CCCc3ccccc32)nnc1-c1c[nH]c2ccccc12	2.5µM*	-21%	-35%[57.5 µM]	-17%	-4%
Cc1csc(NC(=O)c2c(-c3c(Cl)cccc3Cl)noc2C)n1	11µM*	6%	i	3%	1%
O=C(NCC(c1ccco1)N1CCc2ccccc21)c1cccc([N+](=O)[O-])c1 (stereo not given)	10µM*	-5%	i	4%	23%
Cc1cc(/C=C(\C#N)C(=O)NCc2cccs2)c(C)n1-c1ccccc1F	2.8µM*	-5%	-16%[57.5 µM]	-15%[11.4 µM]	7%
Cc1c(S(=O)(=O)c2cccc(Cl)c2)nnn1-c1cccc(C(F)(F)F)c1	?	0%	-17%	4%	-1%
CCOc1ccc(C(C(=O)NCC2CCCO2)N(CCc2cccc(C)c2)C(=O)c2snc(C(N)=O)c2N)cc1 (stereo not given)	7.9µM*	?	-36%	-43%	0%
Cc1ccc(S(=O)(=O)N2[C@@H](c3ccccc3)C(C(=O)O)=CC[C@H]2c2ccc(Cl)c(Cl)c2)cc1	?	?	-9%	-19%	-3%
O=C(C(O)c1ccc(Br)cc1)N1CCC(Nc2ccc3[nH]ncc3c2)CC1 (stereo not given)	-20%	-8%	4%	·	6%
CC(C)C#Cc1cnc2c(c1)C(=O)N([C@@H](C)CO)C[C@@H](C)[C@H](CN(C)Cc1cccc(F)c1)O2	?	-16%	-20%	·	21%
CCCSc1cc(N2CCCC2)nc(-c2ccccc2)n1	0%	18%	i	18%	-4%
CC1=C(C(=O)OCc2ccc3c(c2)OCO3)C(c2ccccc2OCc2ccccc2)NC(=O)N1 (stereo not given)	0%	-12%	i	-13%	5%
COc1ccc(N=C2C(=S)N(c3ccc(OC)cc3)C(=NS(=O)(=O)c3ccccc3)N2c2ccccc2)cc1	-23%	-12%	-21%	?	-1%
Cc1cccc(-n2ncc3c(N4CCOCC4)ncnc32)c1	3.2µM*	-3%	-47%	-13%	-9%
CC(C)C[C@H](NC(=O)c1[nH]cnc1C(=O)N[C@@H](Cc1ccccc1)C(=O)OC(C)(C)C)C(=O)OC(C)(C)C	10µM*	-25%	-43%	-12%	2%
Cc1onc(-c2ccccc2)c1C(=O)OCC(=O)Nc1cccc(Cl)c1	?	-5%	-46%	-27%	-4%
CCN(C(=O)c1ccccc1F)c1nc(-c2ccc(OC)cc2)cs1	?	-6%	-30%	-24%	-1%
CCOc1ccc2nc(NC(=O)c3ccccc3)sc2c1	?	1%	-32%	4%	·
CCOC(=O)N1CCC(NC(=S)Nc2ccc3nc(N4CCN(CC)CC4)cc(C)c3c2)CC1	8.9µM*	?	i	25%[11.4 µM]	18%
COc1ccccc1/C(C)=N/NC(=S)NCc1ccccc1	2.5µM*	5µM*	i	-4%	18%
O=C(CC(c1ccccc1)c1cc(Br)ccc1O)N1CCCCC1 (stereo not given)	10µM*	-21%	-13%	10%	10%
CCCN(CC(=O)Nc1ccccc1C)C(=O)CCCOc1ccc(Br)cc1	8.9µM*	2%	-23%	11%	1%
Cc1ccc(Nc2ccccc2)cc1	-21%	-20%	-16%	-7%	4%
CC(=O)Nc1cccc(-c2cccc3nccn23)c1	2%	0%	-21%	·	10%
